# Source: PubChem BioAssay (National Center for Advancing Translational Sciences (NCATS))
# RGS12 GoLoco inh = RGS12 GoLoco-Gai1 interaction inhibition; 230,000 tested, 0.44% active; Gai1:RGS12 GoLoco peptide FP, rhodamine, 10 min; P63096; AID 880; Potency, µM (doses to about 61.6 µM), without a hit: at the top dose activity, negative = inhibition, most hits filed as inhibitors; active = well fitted inhibition curve with a large enough effect, not every such curve was filed as active; inactive = no such curve, though single readings can be large or run the other way; note: potency is the fitted concentration of half-maximal effect; nearly all actives have a fitted effect of over 30% in size
# JMJD2E inh = JMJD2E (human) inhibition; B2RXH2; JMJD2E catalytic domain, FDH-coupled NADH fluorescence (FDH is formaldehyde dehydrogenase); Potency, µM (titrated, usually from 57.1 µM), without a hit: at the top dose activity change, negative = inhibition, actives largely listed as inhibitors; 230,000 tested, 1.6% active; active = well fitted inhibition curve with a large enough effect, not every such curve was filed as active; inconclusive = small, poorly fitted or top-dose-only effect, or another doubt; inactive = no such curve, though single readings can be large or run the other way;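 note: potency is the fitted concentration of half-maximal effect; 0% = wells with enzyme and -100% = buffer wells without enzyme; nearly all actives have a fitted effect of over 50% in size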
# Target sequence (B2RXH2 1-337 limits assumed): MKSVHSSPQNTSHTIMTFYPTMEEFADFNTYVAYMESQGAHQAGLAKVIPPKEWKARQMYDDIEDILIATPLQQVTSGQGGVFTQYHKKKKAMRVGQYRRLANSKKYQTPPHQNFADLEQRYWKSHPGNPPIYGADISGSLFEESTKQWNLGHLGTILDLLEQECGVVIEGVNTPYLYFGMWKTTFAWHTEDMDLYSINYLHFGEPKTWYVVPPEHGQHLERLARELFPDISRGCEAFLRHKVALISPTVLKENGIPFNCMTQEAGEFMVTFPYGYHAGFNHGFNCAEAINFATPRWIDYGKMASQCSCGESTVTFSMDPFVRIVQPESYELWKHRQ
# NPSR antagonist = neuropeptide S receptor (human) antagonism, cAMP. AID 1461. CHO-NPSR cells, cAMP TR-FRET, antagonist mode. Q6W5P4. Potency, µM (doses to about 38.3 µM), for inactives: top-dose activity change, negative = inhibition, most hits filed as inhibitors. 220,000 tested, 1% active; note: potency is the fitted concentration of half-maximal effect; nearly all actives have a fitted effect of over 50% in size
# Target sequence (Q6W5P4 whole entry, looked up): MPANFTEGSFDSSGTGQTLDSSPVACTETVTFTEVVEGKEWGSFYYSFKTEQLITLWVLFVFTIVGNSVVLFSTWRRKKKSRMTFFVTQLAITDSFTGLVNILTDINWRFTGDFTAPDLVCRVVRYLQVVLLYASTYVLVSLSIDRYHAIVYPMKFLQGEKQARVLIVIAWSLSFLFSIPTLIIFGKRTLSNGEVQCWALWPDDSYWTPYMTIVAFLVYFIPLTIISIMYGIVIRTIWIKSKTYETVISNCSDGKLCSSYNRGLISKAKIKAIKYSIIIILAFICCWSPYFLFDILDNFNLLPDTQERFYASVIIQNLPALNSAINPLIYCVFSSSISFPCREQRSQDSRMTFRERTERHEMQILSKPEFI
# ALDH1A1 inh = ALDH1A1 (human) enzyme inhibition. 220,000 tested, 7.3% active. P00352. Purified ALDH1A1, NADH fluorescence, propionaldehyde substrate. Potency, µM (doses to about 75.3 µM), without a hit: at the top dose activity, negative = inhibition, usual class: inhibitors; active = well fitted inhibition curve with a large enough effect, not every such curve was filed as active; inconclusive = small, poorly fitted or top-dose-only effect, or another doubt; inactive = no such curve, though single readings can be large or run the other way;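 note: potency is the fitted concentration of half-maximal effect; plate controls were no enzyme wells and a reference inhibitor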
# Sfp inh = inhibitors of Bacillus subtilis Sfp phosphopantetheinyl transferase; AID 1490; Biochemical Sfp PPTase activity, qHTS; 310,000 tested, 3.5% active; Potency, µM, for the others: largest response in the series, negative = inhibition, most hits filed as inhibitors;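 note: the enzyme is Sfp with the accession as filed and its product quenches rhodamine fluorescence; potency is the fitted concentration of half-maximal effect; 0% = enzyme reaction without inhibitor and -100% = no enzyme wells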
#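 Step 1, compound plus 15 nM Sfp-PPTase, 15 min, room temperature. Step 2, add rhodamine-CoA (5 uM) and BHQ-2-YbbR (12.5 uM). Step 3, read 525/598 nm fluorescence at 0 and 30 min.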
# Coupling enz = counter-screen for Giardia aldolase inhibitors: coupling enzyme system; 290,000 tested, 0.67% active; coupling enzyme system counterscreen, AmpLite Red fluorescence; activity change, negative = inhibition, % at 58.2 µM, hits read low; in the data active = activity change below about -30%
#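 Counterscreen lacking aldolase: glyceraldehyde-3-phosphate coupling-enzyme reagent preincubated 10 min at RT with compound (at 57.5 uM final), then substrate/coupling system with AmpLite Red added; fluorescence read at 525/598 nm after 20 min RT.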
# Starred values were filed as active, the others as inactive; ? = inconclusive; . = no result shown; [ ] = dose if it differs, or a comment. This is a sample that favours compounds with a hit; in the whole collection about 8.5% have one here. Unless noted, calls come from the whole dose curve; as a rule, active = well fitted curve in the direction sought with a large enough effect; inconclusive = small, poorly fitted or top-dose-only effect, or another doubt; inactive = no such curve, though single readings can be large; an effect the other way counts as inactive or inconclusive. Unless noted, % is set by controls: 0 for no effect and ±100 for the full control effect.
SMILES,RGS12 GoLoco inh,JMJD2E inh,NPSR antagonist,ALDH1A1 inh,Sfp inh,Coupling enz
COc1cc(/C=N/Nc2cccc3cccnc23)cc(OC)c1O,1.7%,?,-7.5%,0.1%,50.1µM*,-0.7
COC1=C(OC)C(=O)C(CCCCCCCCCCO)=C(C)C1=O,-5.2%,18.1%,-22.5%,.,4.0%,-64.8*
COc1ccc(C(=O)CSc2nnc(CNc3ccc(C)cc3C)n2Cc2ccco2)cc1,2.6%,-26.4%,?,7.08µM*,-2.9%,3.0
CC(C)n1c(SCC(N)=O)nc2c1c(=O)[nH]c(=O)n2C,-0.6%,-1.2%,-1.6%[46.1 µM],22.4µM*,?,-0.2
CCOC(=O)CC(=O)CSc1nc2sc(C)cc2c(=O)n1Cc1ccco1,85.2%,?,?,0.562µM*,0.1%,-0.5
OCCNC(=S)Nc1ccc2c(c1)OCCO2,3.4%,-3.0%,-7.8%,5.1%,-6.8%,1.1
O=C1OC(c2ccc(O)c(-c3ccccc3)c2)(c2ccc(O)c(-c3ccccc3)c2)c2c(Cl)c(Cl)c(Cl)c(Cl)c21,2.2%[14.2 µM],.,.,19.0%[13.5 µM],.,.
CC1=NN(C(C#N)c2ccccc2C)C(C)(C)C1 (configuration not stated),5.3%,10.4%,9.2%,3.7%,18.3%,0.8
Cc1cc(Cl)ccc1NC(=S)NCCN1CCOCC1,-10.0%,5.1%,5.8%,2.0%,-0.5%,4.8
Cc1ccccc1NC(=O)NNC(=O)COc1ccc2ccccc2c1,.,.,.,.,-2.1%,-5.3
Oc1cc2c(cc1O)[C@@H](c1ccccc1)CNCC2,12.6µM*,13.4%,4.2%,3.2%,20µM*,0.0
Nc1ccc2nc(-c3cccc(-c4nc5ccc(N)cc5[nH]4)n3)[nH]c2c1,.,.,.,.,31.6µM*,-1.1
CSS(=O)(=O)c1cccc2cccnc12,-17.4%,2.51µM*,-18.7%,.,20µM*,-3.9
O=C(O)c1ccc(S(=O)(=O)N[C@@H](Cc2ccc(O)cc2)C(=O)O)cc1,.,.,.,.,-17.3%,-0.5
Cc1ccc(C)c2c3c([nH]c12)-c1nonc1CC3,3.2%,?,14.0%[46.1 µM],22.4µM*,-8.8%,1.7
CCOC(=O)C1CCCN(S(=O)(=O)c2ccc(S(=O)(=O)N(CC)CC)cc2)C1 (configuration not stated),5.6%,-1.1%,29.4%,-7.9%,6.9%,2.8
CCN(CC)S(=O)(=O)c1ccc(/C=C/C(=O)OCC(=O)Nc2ccc(S(N)(=O)=O)cc2)cc1,-1.7%,-5.5%,7.5%,?,?,-45.9*
CCOC(=O)c1cnc(SC)nc1Sc1ccccc1,-7.1%,0.5%,-3.4%[46.1 µM],?,-9.4%,1.1
CCOC(=O)N1CCC(NC(=O)c2ccc3c(=O)n4c(nc3c2)CCCC4)CC1,-6.3%,-11.6%,5.7%[46.1 µM],2µM*,-5.1%,1.7
Cc1[nH]c(-c2ccc3c(c2)OCO3)nc1C(=O)O,39.1%,?,-10.2%[46.1 µM],?,56.2µM*,0.2
Cc1cc2nc3c(=O)[nH]c(=O)nc-3n(C[C@H](O)[C@H](O)[C@H](O)COP(=O)(O)OP(=O)(O)OC[C@H]3O[C@@H](n4cnc5c(N)ncnc54)[C@H](O)[C@@H]3O)c2cc1C,.,.,.,.,0.5%,.
Cc1cc(OCC(=O)NC(Cc2ccc(Cl)cc2)C(=O)O)c2c(C)c(C)c(=O)oc2c1 (configuration not stated),.,.,.,.,28.6%,8.5
O=c1c(-c2ccccc2)nc2cnc(N3CCOCC3)nc2n1C1CC1,-11.8%,.,.,?,2.3%,-6.9
CC(C)(C)C(=O)Nc1nc2c(s1)CN(Cc1ccccc1)CC2,26.5%,?,-27.2%,31.6µM*,-27.0%,-14.5
C=C1CCN(C(C)C(=O)OCc2ccc(C)cc2)S(=O)(=O)c2ccccc21 (configuration not stated),.,.,.,.,1.1%,-2.1
SMILES,RGS12 GoLoco inh,JMJD2E inh,NPSR antagonist,ALDH1A1 inh,Sfp inh,Coupling enz
CC1CCN(C(c2ccc(N(C)C)cc2)c2nnnn2Cc2ccccc2)CC1 (configuration not stated),-2.9%,3.4%,?,8.91µM*,10.1%,1.9
COc1cc(/C=C(\C#N)C(=O)Nc2ccccc2)ccc1OCCN1CCOCC1,.,.,.,.,0.3%,1.2
CCOC(=O)c1cnc2cc(-c3ccc(Br)cc3)nn2c1C,.,.,.,.,26.9%,1.3
O=C(CSc1nc2cc(Cl)ccc2s1)c1cc2ccccc2o1,341.5%,?,-19.1%[46.1 µM],28.2µM*,-0.6%,-8.8
COc1cccc(CN(C(=O)/C=C/c2ccco2)C2CCS(=O)(=O)C2)c1 (configuration not stated),.,.,.,.,25.1µM*,0.0
Cc1ccc(NC(=O)c2cc3ccccc3oc2=N)cc1,.,.,.,.,8.0%,1.8
Cc1oc2c(cc(NS(=O)(=O)c3cccs3)c3ccccc32)c1C(=O)OC(C)C,228.2%,2.0%,?,?,?,2.1
Cc1ccc(C(=O)NC(=S)Nc2ccccc2C(F)(F)F)cc1,.,2.5%,-16.9%[46.1 µM],12.6µM*,-8.4%,-2.1
CN(/C=C/C(=C\C=[N+](C)c1ccccc1)OCCCS(=O)(=O)[O-])c1ccccc1,17.0%,0.0%,15.7%,31.6µM*,79.4µM*,-11.3
CCn1c2ccccc2c2cc(NC(=O)COC(=O)c3cc(Cl)c(N)cc3OC)ccc21,0.3%,?,-21.7%,.,?,-0.6
O=C(Cc1n[nH]c(=O)c2ccccc12)Nc1ccc(-c2nnc3n2CCCCC3)cc1,-42.1%,6.7%,-3.7%[46.1 µM],15.8µM*,9.7%,0.7
COc1cccc2nc3cc(C)c(C)cc3nc12,2.1%,-3.9%,56.1%,-10.6%,?,-38.9*
CCCOc1ccc(C2NC(=S)NC(c3ccccc3)=C2C(=O)Nc2ccc(C)cc2)cc1OC (configuration not stated),4.6%,0.4%,-4.2%,0.355µM*,-1.3%,-3.2
COc1ccc(Cn2nnnc2C(c2ccc(F)cc2)N2CCN(C3CCCC3)CC2)cc1 (configuration not stated),0.4%,-1.9%,?,?,8.0%,1.2
Nc1[nH]c(N=NC(=O)c2ccccc2O)c2ccccc12,21.8%,25.1µM*,-3.7%,4.2%,21.4%,-8.2
COCCCNC(=O)CSc1nc2ccccc2c(=O)n1CCCN1CCCCC1,.,.,.,.,9.1%,1.2
Cc1ccc(C2/C(=C(\O)c3ccc4c(c3)OCCO4)C(=O)C(=O)N2Cc2cccnc2)cc1 (configuration not stated),.,.,.,.,14.8%,10.5
Cc1ccc(C(=O)NNC(=O)CCC(=O)Nc2cccc(Cl)c2C)cc1,12.3%,2.2%,24.4%,19.0%,79.4µM*,3.7
O=C(CSC1=NCCS1)Nc1nc2c(s1)CCCC2,42.6%,-1.9%,-26.3%[46.1 µM],?,56.2µM*,-1.3
CSc1nc(NCCOCCO)c2sc3nc(-c4ccco4)c4c(c3c2n1)CCC4,62.6%,?,-21.8%[46.1 µM],?,35.5µM*,1.7
CC(/C=C/c1ccccc1)=N/NC(=O)Cn1nnc(N)n1,-1.4%,9.9%,-6.7%,.,15.6%,-2.6
